Our source for the growth values is PubChem BioAssay (NCI).

Compounds without any hit were thinned out: in the full panel of roughly 83,000, 20% have a hit.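 In brief: 96-well plates, 48 h treatment, single concentration, percent growth endpoint.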 Activity calls are given as the source filed them. The calls were made as follows: active = growth percent below 10; inactive = the rest.

This assay has as its system MDA-MB-468 breast. As to the kind of experiment: NCI-60 one-dose screen, 48 h (100 = growth as untreated, 0 = no growth, -100 = all killed). Particulars: 10 µM unless noted.
On to `CN(C)c1ccc(C#Cc2c(F)cccc2Cl)cc1`, for which the growth is 8.33% (active).

`CC1(C)CC[C@]23CC[C@]4(C)[C@H](CC[C@@H]5[C@@]6(C)C/C(=C/O)C(=O)C(C)(C)[C@@H]6CC[C@]54C)[C@H]2[C@H]1OC3`: the growth was 119% (inactive).

Regarding `O=C1/C(=C\c2ccccn2)c2ccccc2N1c1c(Cl)cccc1Cl`, the growth was -17.2% (active).

Take `CN1C(=O)CN2CCc3ccccc3C2c2cc(Cl)ccc21` (stereo unspecified): the growth was 115% (inactive).

Turning to `O=C(/C=C/c1ccccc1)c1ccc(Nc2nc(NCCO)nc(Nc3ccc(Cl)cc3)n2)cc1`, the growth is 64.5% (inactive).

Turning to `O=C(Nc1ccc2cc3ccc(NC(=O)NC4CCCCC4)cc3nc2c1)NC1CCCCC1`, the growth was 105% (inactive).

Consider `CC(C)(Sc1cc(C(C)(C)C)c(O)c(C(C)(C)C)c1)Sc1cc(C(C)(C)C)c(OC(=O)CCCC(=O)O)c(C(C)(C)C)c1`, for which the growth was 43.5% (inactive).

For `C=CCN(/C=C1/C(=O)O[C@H](COC)[C@@]2(C)C1=C(O)C(=O)C1=C2[C@H](OC(C)=O)C[C@]2(C)C(=O)CC[C@@H]12)CC=C`, the growth is -32.2% (active).

Consider `COc1cccc(-c2nc3sccn3c2-c2cccc(S(C)(=O)=O)c2)c1`, for which the growth was 89.1% (inactive).

Turning to `CC(=O)[C@@H]1CC[C@]2(CO)CC[C@]3(C)[C@H](CC[C@@H]4[C@@]5(C)CCCNC(C)(C)[C@@H]5CC[C@]43C)[C@@H]12`, the growth was 106% (inactive).

Regarding `Cc1ncc(C(=O)Nc2ccc(CN3CCN(C)CC3)c(C(F)(F)F)c2)cc1C#Cc1cnc(N)c2ncccc12`, the growth is 63.1% (inactive).

For the molecule `COc1cc(C(=O)Nc2cc(O)c(C/C=C(\C)CCC=C(C)C)c(O)c2)cc2c1O[C@]1(C)CC[C@@H](O)C(C)(C)[C@H]1C2`, the growth was 3.89% (active).

Regarding `COc1ccc([C@@H]2[C@@H](Oc3ccccc3)C(=O)N2c2cc(OC)c(OC)c(OC)c2)cc1F`, the growth is 4.05% (active).

Regarding `C[N+](C)(C)CCOC(OCC[N+](C)(C)C)(c1ccccc1)c1ccccc1`, the growth was 128% (inactive).

On to `COc1ccc(/C=C(\C#N)C(=O)Nc2cccc(Nc3nc(SC)nc(-c4cccc([N+](=O)[O-])c4)c3C#N)c2)cc1OC`, for which the growth was 106% (inactive).

For `CCN(CC)c1ccc(/C=N/NC(=O)c2ccc(S(C)(=O)=O)cc2)c(O)c1`, the growth is 1.2% (active).

As for `O=c1cc(C(F)(F)F)c2cc(-c3cc4ccccc4c(=O)o3)c(O)cc2o1`, the growth was 61.4% (inactive).

Regarding `Cc1c(Cl)cc(Cl)c(N)c1Cl`, the growth is 111% (inactive).

As for `N#CC1C(=O)NC(c2ccccc2[N+](=O)[O-])c2sc3c(F)cccc3c21` (stereo unspecified), the growth was -49% (active).

Consider `CCN(C(=O)N1CCN(c2cc3c(cc2F)c(=O)c(C(=O)O)cn3C2CC2)CC1)c1nc(-c2ccc(C)cc2)cs1`, for which the growth is -0.725% (active).

Take `O=C(Nc1ccc(Br)cc1)Nc1cccc(Br)c1`: the growth is 27.2% (inactive).

Consider `O=C(Cn1c(-c2ccccc2)nc2cc(Cl)c(Cl)cc21)N=Nc1c(O)[nH]c2ccc(Cl)cc12`, for which the growth is 61.7% (inactive).

As for `CCCNC(=O)Nc1ccc2cc3ccc(NC(=O)NCCC)cc3nc2c1`, the growth was -52.4% (active).

For `C=C(C)[C@@H]1CC=C2c3sc(-c4ccc(C)cc4)nc3C[C@@H](C)[C@]2(C)C1`, the growth was 108% (inactive).

As to `COc1ccc2[nH]c(O)c(/C=c3/ccc4c(c3)N=C(c3ccc(F)cc3)N=4)c2c1`, the growth was 76% (inactive).

With `O=C(NCCNc1nccc(-c2c(-c3cccc(O)c3)nc3sccn23)n1)c1cc(N2CCOCC2)cc(C(F)(F)F)c1`, the growth is 94.8% (inactive).
